Shown is part of a subset that was picked to be rich in hits.
HIV RNase H inh-1 = HIV-1 RT RNase H inhibitors, primary screen, biochemical, fluorescence. Gag-Pol polyprotein (Human immunodeficiency virus type 1 group M subtype B (isolate …. RT-RNase H RNA/DNA duplex cleavage. inhibition, % at 10 µM. 65,000 tested, 1.9% active. AID 565, 2006; in the data active = inhibition above about 50%
RmlCD inh mix = RmlC and RmlD coupled enzyme inhibitors, primary screen, biochemical, 384-well, compound mixtures, retest; RmlC/RmlD coupled enzyme inhibition, 384-well mixture HTS; inhibition, % at 5.5 µM; 110,000 tested, 0.39% active; AID 1532, 2009; in the data active = inhibition above about 30%, passing the limit was not always enough; inconclusive = no clear call, values can overlap the other calls
HIV RNase H inh-2 = HIV-1 RT RNase H inhibitors, retest, confirmation, biochemical; shares compounds with HIV RNase H inh-1; Recombinant RT RNase H, fluorescent RNA/DNA duplex cleavage; inhibition, % at 10 µM; 1,000 tested, 39% active; in the data active = inhibition above about 48%; inconclusive = no clear call, values can overlap the other calls
Large screens that a line does not name were inactive (follow-up assays come after a bar, where shown).

CSC1=Nc2sc3c(c2C2=NCCN12)CC(C)(C)OC3	none (no result: RmlCD inh mix)
Cc1nc(CS(=O)(=O)c2ccc(Cl)cc2)cc(Sc2ccc(Cl)cc2)n1	none (no result: HIV RNase H inh-1)
Cn1c(=O)c2c(SCc3cccc(C(F)(F)F)c3)nc(-c3ccco3)nc2n(C)c1=O	none
CC(C)(C)n1nnnc1C(c1cc2cc3c(cc2[nH]c1=O)OCCO3)N1CCSCC1 (stereo unspecified)	none
CCOC(=O)c1sc(N)nc1-c1ccccc1	HIV RNase H inh-1 71 | HIV RNase H inh-2 inactive
COc1ccc2ccccc2c1C1CC(=O)N2CN(Cc3ccco3)CSC2=C1C#N (stereo unspecified)	none
Cc1ccc(N=c2ssnc2Cl)cc1	none (no result: HIV RNase H inh-1)
Cc1cccc(CCN2CCC(C(=O)c3ccc(NS(C)(=O)=O)cc3)CC2)n1	none (no result: HIV RNase H inh-1)
CN(C)c1ccc2c(c1)N=C(c1ccco1)OP2(=S)N1CCOCC1 (stereo unspecified)	HIV RNase H inh-1 88.8 | HIV RNase H inh-2 67.5
c1ccc(Cc2nn3c(COc4ccccc4)nnc3s2)cc1	HIV RNase H inh-1 93 | HIV RNase H inh-2 64
O=C(NCC1CCCO1)C1CC(c2ccc(Cl)c(Cl)c2)=NO1 (stereo unspecified)	none
O=C(C1=C[C@H](c2csc3ccccc23)C[C@H](OCc2ccc(CO)cc2)O1)N1CCCCCCC1	none (no result: HIV RNase H inh-1)
CC(=O)c1ccc(C#CC(C)(C)O)s1	none
Cc1ccc(NC(=O)CCNS(=O)(=O)c2cccc3nonc23)cc1	none
CC[C@H](C)/C=C(C)/C=C/C1=CC2=C(Cl)C(=O)[C@@](C)(OC(C)=O)C(=O)C2=CO1	none (no result: HIV RNase H inh-1)
C=CCOC(=O)C1=C[C@H](c2ccc(Br)cc2)C[C@H](OCc2ccc(CO)cc2)O1	none (no result: HIV RNase H inh-1)
c1ccc(Cc2cc(-c3ccccc3)on2)cc1	none (no result: HIV RNase H inh-1)
CSc1nc(N(CCO)CCO)c2sc3nc(-c4ccco4)c4c(c3c2n1)CCC4	HIV RNase H inh-1 56.4 | HIV RNase H inh-2 inactive
CC1(c2nnc(Cc3ccccc3)o2)CC(c2cccnc2)=NO1 (stereo unspecified)	none (no result: HIV RNase H inh-1)
CN(C)c1ccc(NC(=O)CSc2nc3c(c(=O)[nH]2)CCCC3)cc1	none
Cc1ccc(NC(=O)c2cc(NC(=O)c3ccco3)ccc2N2CCOCC2)cc1	none
COc1ccc(-c2ccc3oc(-c4ccc(OC)cc4)c(C#CCCO)c3c2)cc1	none (no result: HIV RNase H inh-1)
O=C(Nc1nnc(C2CC2)s1)C1Cc2ccccc2CN1S(=O)(=O)c1ccccc1F (stereo unspecified)	none (no result: HIV RNase H inh-1)
Cc1ccc(C)c(NC(=S)c2ccccn2)c1	none (no result: HIV RNase H inh-1)
O=C(NCCCN1CCOCC1)c1onc(CSc2ccc(F)c(F)c2)c1C(=O)NCCCN1CCOCC1	none (no result: HIV RNase H inh-1)
CCOC(=O)Cc1csc(SCn2nnc3ccccc3c2=O)n1	none
Cc1ccccc1CSc1nccn1-c1ccccc1	none (no result: HIV RNase H inh-1)
CNc1sc(C(=O)c2ccc(F)cc2)c(N)c1-c1nc2ccccc2s1	none (no result: HIV RNase H inh-1)
Cc1ccc(NC(=O)Cn2nnc(C(=O)Nc3ccc(C)c(C)c3)c2N)cc1	HIV RNase H inh-1 67 | HIV RNase H inh-2 59
CCOC(=O)Cc1cc(OC)c(OC)cc1Cc1cc(OC)c(OC)cc1CC(=O)OCC	none (no result: HIV RNase H inh-1)
COc1ccc(C(=O)N=c2sc3c(C)ccc(OC)c3n2C)cc1	none (no result: HIV RNase H inh-1)
COc1cccc(NC(=O)N(C2CCCCC2)C(C)c2cccs2)c1 (stereo unspecified)	none (no result: HIV RNase H inh-1)
COC(=O)c1sccc1NC(=O)c1ccc(Br)o1	none
CC(C)c1ccc(-c2c(C#N)c(N)nc(SCC(=O)N3CCCCCC3)c2C#N)cc1	none (no result: HIV RNase H inh-1)
CC1=C(SCCC#N)S/C(=C2\SC(C)=C(SCCC#N)S2)S1	HIV RNase H inh-1 71.5 | HIV RNase H inh-2 65.4
C=C(C)C(=O)Nc1cccc(C2=NOC3(C2)C[C@H](C(N)=O)N(C(=O)COc2ccc(Cl)cc2)C3)c1 (stereo partly specified)	none (no result: HIV RNase H inh-1)
Cn1c(=O)n(Cc2ccc(F)cc2)c(=O)c2c1nc1n2CCCN1C1CCCCC1	none
CCCCOC(=O)Nc1cc(Cl)ccc1C	none (no result: HIV RNase H inh-1)
CCc1ccccc1NC1=NCC(=O)N1C1CCCCC1	HIV RNase H inh-1 83 (no result: RmlCD inh mix) | HIV RNase H inh-2 inactive
CCOC(=O)c1c(NC(=O)c2nn(CC)cc2Br)sc2c1CCCCC2	HIV RNase H inh-1 88 | HIV RNase H inh-2 inactive
CC(C)Cn1c(N)c(C(=O)COC(=O)c2cc(-c3ccco3)nc3ccccc23)c(=O)n(C)c1=O	HIV RNase H inh-1 86 (no result: RmlCD inh mix) | HIV RNase H inh-2 inconclusive
O=C(c1cccnc1Nc1ccc2c(c1)CCC2)N1CCOCC1	HIV RNase H inh-1 83.8 | HIV RNase H inh-2 inactive
CC(C)Cc1cc(C(=O)N2CCN(C(c3ccccc3)c3ccccc3)CC2)no1	none (no result: HIV RNase H inh-1)
CCOc1cc(C2CC(=O)NC(SCC)=C2C#N)ccc1O (stereo unspecified)	none
Cn1c(/C=N/NC(=O)c2ccccc2)nc2ccccc21	none (no result: HIV RNase H inh-1)
COC(=O)c1ccc(Cn2cnc3c(sc4nc(N5CCOCC5)c5c(c43)CCCC5)c2=O)o1	HIV RNase H inh-1 64.4 | HIV RNase H inh-2 inconclusive
CC(C)c1ccc(O)c(N)c1	HIV RNase H inh-1 57.6 | HIV RNase H inh-2 inactive
CC(C)=CCc1c(O)c(CC=C(C)C)c2c(c1O)-c1cc(O)c(O)cc1CC2	none (no result: HIV RNase H inh-1)
O=C1C(c2ccncc2)N(CCC2=CCCCC2)C(=O)CN1C1CCCCC1 (stereo unspecified)	none
CC(C)c1cc(C(=O)N2CCN(C(c3ccccc3)c3ccccc3)CC2)no1	HIV RNase H inh-1 73.8 (no result: RmlCD inh mix) | HIV RNase H inh-2 inactive
O=C(NCc1ccco1)c1c2c(nc3ccccc13)CCC2	HIV RNase H inh-1 65 (no result: RmlCD inh mix) | HIV RNase H inh-2 inactive
N#CC1=C(C2CC2)CC(c2ccccc2)C(C#N)=C1N (stereo unspecified)	none
COc1ccc(-c2cc(=O)oc3c(C)c(O)c(CN(C)C)cc23)cc1	none
COc1cccc(N2[C@@H](CC(=O)O)c3ccc(/C=C/C(=O)O)cc3S2(=O)=O)c1	none (no result: HIV RNase H inh-1)
Cn1c(=O)c2c(SCc3ccccc3)nc(-c3ccco3)nc2n(C)c1=O	HIV RNase H inh-1 51.5 | HIV RNase H inh-2 inactive
Cc1ccc(N(CC(=O)Nc2cccc(C)c2)S(=O)(=O)c2cccc3nonc23)cc1	HIV RNase H inh-1 67 | HIV RNase H inh-2 inactive
O=S1(=O)C=C(Sc2nnc(-c3ccccc3)o2)c2ccccc21	HIV RNase H inh-1 65.2 (no result: RmlCD inh mix) | HIV RNase H inh-2 inactive
CC(C)(C)c1ccc(O)c(N)c1	HIV RNase H inh-1 86.1 | HIV RNase H inh-2 inconclusive
COC(=O)c1ccc(NC(=O)CSc2nnc(COc3ccc4c(c3)CCCC4)o2)cc1	HIV RNase H inh-1 74.9 | HIV RNase H inh-2 inactive
O=C(NN1C(=O)c2ccc3c4c(ccc(c24)C1=O)CC3)c1ccc(Br)cc1	none (no result: HIV RNase H inh-1)
Cc1ccc(NC2c3ncccc3C(=O)N2c2ccccc2C)cc1C (stereo unspecified)	HIV RNase H inh-1 56.2 | HIV RNase H inh-2 inactive
CCOC(=O)N1CC=C2C(C#N)=C(N)C(C#N)(C#N)[C@H](c3ccc(OCC)c(OCC)c3)[C@H]2C1	none
O=C(O)C1Nc2ccc(C(F)(F)F)cc2C2OCCC12 (stereo unspecified)	none (no result: HIV RNase H inh-1)
O=C(NCc1ccccn1)c1c(O)c2cccc3c2n(c1=O)CC3	none (no result: RmlCD inh mix)
O=C(NCCc1ccccc1)c1c(O)c2cccc3c2n(c1=O)CC3	HIV RNase H inh-1 74 | HIV RNase H inh-2 84
CC(C)(O)C#Cc1ccc(C(=O)NCc2cccs2)s1	HIV RNase H inh-1 65 | HIV RNase H inh-2 inactive
O=C1c2ccccc2C(=O)N1CSc1nnc2c3ccccc3n(CCc3ccccc3)c2n1	none (no result: HIV RNase H inh-1)
CCOc1ccc(NC(=O)C2=C(C)C(=O)OC23CCC(C)CC3)cc1 (stereo unspecified)	none (no result: HIV RNase H inh-1)
COCCCOc1ccnc(CS(=O)c2nc3ccccc3[nH]2)c1C (stereo unspecified)	none (no result: HIV RNase H inh-1)
Nc1c(C(=O)NCc2ccco2)sc2nc(N3CCOCC3)c3c(c12)CCCC3	HIV RNase H inh-1 54 | HIV RNase H inh-2 inactive
Cc1cc2ccccc2n1CCNC(=O)c1ccc(Br)o1	none (no result: HIV RNase H inh-1)
